Source: PubChem BioAssay (several laboratories)
Shown are actives, neighbours in structure and some others; about 1.5% of the full set was active somewhere.
eLon inh: inhibitors of E. coli Lon protease. P0A9M0. purified E. coli Lon protease, fluorescence polarization. inhibition, % at 7.94 µM. hit rate 0.42% among 360,000; in the data active = inhibition above about 13%, passing the limit was not always enough;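 also: 0% = enzyme with probe and DMSO and 100% = no enzyme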
EBV gp42 block: EBV gp42 inhibition. inhibition, % (tested at 21.74 µM). hit rate 0.42% among 220,000. AID 1085. Fluorescence polarization binding assay, mP read-out. Q1HVG2; in the data active = inhibition above about 50%
Target sequence (Q1HVG2 whole entry, looked up): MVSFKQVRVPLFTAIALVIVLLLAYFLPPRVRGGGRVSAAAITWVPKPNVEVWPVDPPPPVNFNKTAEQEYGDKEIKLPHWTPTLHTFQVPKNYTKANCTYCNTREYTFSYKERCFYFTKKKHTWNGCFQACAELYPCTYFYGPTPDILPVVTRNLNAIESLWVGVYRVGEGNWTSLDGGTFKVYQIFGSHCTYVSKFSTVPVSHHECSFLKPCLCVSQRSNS
GLD-1 TGE inh: GLD-1-TGE RNA interaction inhibition (C. elegans). hit rate 0.44% among 320,000. inhibition, % at 5.96 µM. purified GLD-1 + fluorescein TGE RNA, fluorescence polarization;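 active = percent inhibition above a per-plate cutoff, the plate mean of test compounds plus 3 SD, cut at about 30% in these data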;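 also: 0% = DMSO wells with GLD-1 and probe and 100% = wells lacking GLD-1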
Target sequence (Q17339 whole entry, looked up): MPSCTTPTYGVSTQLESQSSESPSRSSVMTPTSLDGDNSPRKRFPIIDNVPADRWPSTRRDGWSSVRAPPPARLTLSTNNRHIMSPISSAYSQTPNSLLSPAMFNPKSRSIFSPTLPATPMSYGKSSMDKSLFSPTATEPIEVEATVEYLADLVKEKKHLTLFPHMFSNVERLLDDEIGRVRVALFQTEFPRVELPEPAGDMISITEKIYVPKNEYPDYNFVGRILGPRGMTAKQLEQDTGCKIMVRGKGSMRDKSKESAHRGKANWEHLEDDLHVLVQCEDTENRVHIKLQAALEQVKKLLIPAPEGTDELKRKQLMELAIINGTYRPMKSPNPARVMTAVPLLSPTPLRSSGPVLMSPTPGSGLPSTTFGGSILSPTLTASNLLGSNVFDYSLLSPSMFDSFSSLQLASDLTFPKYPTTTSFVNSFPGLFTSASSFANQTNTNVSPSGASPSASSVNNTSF
MCL1-BIM inh: inhibitors of human MCL1 binding to BIM-BH3 peptide | Q07820 | GST-MCL1 / FITC-Bim-BH3 fluorescence polarization | inhibition, % at 10.9 µM | hit rate 0.68% among 320,000 | AID 2057;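 active = inhibition above the mean inhibition of all tested compounds plus 3 SD, set per campaign, cut at about 40% in these data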;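 also: 0% = DMSO wells and 100% = unlabeled Bim-BH3 peptide control; higher means more loss of mP so more displacement of Bim peptide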
Bcl-xL primary: Bcl-xL (human) inhibition; Q07817; GST-Bcl-xL / FITC-Bim BH3 peptide fluorescence polarization; inhibition, % at 10.9 µM; hit rate 0.7% among 320,000; AID 2129;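 active = inhibition above the mean of all tested compounds plus 3 SD, cutoff set per campaign, cut at about 30% in these data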;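 also: 0% = DMSO wells and 100% = unlabeled Bim-BH3 peptide competitor; inhibitors lower millipolarization by displacing the labeled peptide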
MEX-5 binding: C. elegans MEX-5 TCR-2 RNA binding activity | activity score (negative = inhibition of binding), % at 10 µM | MEX-5/FITC-TCR2 RNA binding, fluorescence polarization; stronger effect = lower value | hit rate 0.38% among 300,000 | Q9XUB2;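 active = inhibition past about -25% in most replicates, and total fluorescence under double the plate's negative control median, limit read from the data; inconclusive = replicates evenly split on the limit, or fluorescence at least double controls; inactive = too little inhibition in most replicates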;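 also: 0% = DMSO and -100% = 5 µM competing unlabeled TCR2 RNA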
The depositor's hits bear a star; i = inactive; ? = inconclusive; nt = not tested or not shown; + = active, no number.

SMILES | eLon inh | EBV gp42 block | GLD-1 TGE inh | MCL1-BIM inh | Bcl-xL primary | MEX-5 binding
Cc1c(C)n(CCC#N)c2ccccc12 | -4 | 10 | -1 | 3 | -1 | 2
COc1ccc2nc(C)cc(N3CCOCC3)c2c1 | -1 | 84* | 7 | 2 | 4 | 2
Cc1csc(NC(=O)CN(C)S(=O)(=O)c2cccc3cccnc23)n1 | -5 | 7 | -3 | 3 | 6 | -2
O=C1C=C(N2CCOCC2)c2ccccc2C1=O | 10 | nt | 1 | 0 | 0 | -3
Cn1c(=O)c2c(ncn2CCOc2cccc(Br)c2)n(C)c1=O | -5 | nt | 2 | 8 | 4 | 3
CCC(C)[C@@H](N)C(=O)N/N=C/c1cccc2nccnc12 (stereo partly specified) | nt | -4 | 5 | 16 | 9 | -41*
Cc1ccc(C)c(N2CCN(C(=O)c3cc4ccccn4n3)CC2)c1 | 9 | 11 | 24 | 44* | 49* | -29*
CC(=Nc1ccc(Br)cc1)c1sc2ccccc2c1O | -71 | 20 | -77 | -18 | 3 | -30*
COc1cc([C@@H]2[C@H]3CNCC=C3C(C#N)=C(N)C2(C#N)C#N)ccc1OC(C)C | -62 | 1 | -21 | -13 | -1 | -8
COc1ccc(N/C=C(\C#N)S(=O)(=O)c2ccc(Cl)cc2)c(OC)c1 | 5 | nt | 4 | 3 | 3 | 0
CCOc1ccc(CNS(=O)(=O)c2cccs2)cc1OCC | -2 | nt | 6 | -2 | 2 | 1
CCC(C)(O)c1[nH]c2ccc(C(=O)OC)cc2c1C (stereo unspecified) | 3 | nt | 2 | -2 | 2 | -1
COc1cc([N+](=O)[O-])ccc1-c1ccc(/C=N/NC(=O)c2ccccc2O)o1 | nt | 67* | nt | nt | nt | 2
COc1cc(C(=O)NS(=O)(=O)c2ccccc2C)ccc1Cc1cn(C)c2ccc(NC(=O)OC3CCCC3)cc12 | nt | 7 | 4 | -1 | 37* | -8
CCN(CC)CCCC(C)Nc1c2ccc(Cl)cc2nc2ccc(OC)cc12 (stereo unspecified) | nt | 118* | nt | nt | nt | nt
CCOc1cccc(C2C(C(=O)c3ccco3)=C(O)C(=O)N2c2nnc(C)s2)c1 (stereo unspecified) | 16 | nt | 50* | 34 | 43* | nt
CCN(CC)Cc1c(O)ccc2c1O/C(=C\C=C\c1ccccc1)C2=O | -77 | -12 | 12 | 19 | 27 | -7
c1ccc(-c2nnc(-c3ccccn3)nn2)nc1 | 0 | nt | -3 | 12 | 0 | -42*
Fc1ccc(Br)cc1C1C=C(c2ccc(Br)s2)Nc2ncnn21 (stereo unspecified) | -23 | -18 | 19 | -2 | 38* | -2
Cc1ccc(N/C=C2/Sc3ccccc3NC2=O)cc1 | -14 | -103 | -61 | 5 | 5 | -54*
COc1cccc(CNS(=O)(=O)c2ccccc2Br)c1OC | -6 | nt | nt | nt | nt | nt
CCCCCCc1c(O)c2ccccc2[nH]c1=O | 1 | -14 | 1 | 0 | 7 | -2
O=C(Cn1nnc(-c2ccccc2)n1)NCC(=O)Nc1ccc(F)c(F)c1F | -8 | nt | 4 | nt | nt | nt
CCOC(=O)N1CCN(Cc2ccccc2Cl)CC1 | -5 | -14 | 87* | -5 | -2 | nt
Cc1c(S(=O)(=O)c2ccccn2)c(N)n(Cc2ccccc2)c1C | -21 | 4 | 22 | 47* | 55* | -2
SMILES | eLon inh | EBV gp42 block | GLD-1 TGE inh | MCL1-BIM inh | Bcl-xL primary | MEX-5 binding
O=C(/C=C/c1ccc(F)cc1)NCCCN1CCN(CCCNC(=O)/C=C/c2ccc(F)cc2)CC1 | -4 | -9 | 12 | 0 | 4 | 2
O=C(O)C(=O)/C(=C\c1cccc2ccccc12)c1ccc2ccccc2n1 | -22 | -22 | -4 | -53 | -33 | -40*
COc1cc(/C=C(\CC(=O)O)c2nc3ccccc3s2)cc(OC)c1O | -28 | -13 | -4 | 15 | 17 | 0
CC(=C/c1ccccc1)/C=N/NC(=O)c1cnccn1 | 1 | 144* | 3 | 10 | 9 | -1
CC(=O)C1=C(c2cccc([N+](=O)[O-])c2)N(C(C)=O)n2c(C)nnc2S1 | 6 | 4 | 8 | 10 | 5 | -47*
COc1cc(/C=N/Nc2nc(=O)[nH]nc2C)cc([N+](=O)[O-])c1O | 7 | -3 | 5 | 9 | 15 | -79*
CCCCn1c(SCC(=O)Nc2ccc(NC(C)=O)cc2)nc2ccccc2c1=O | -1 | nt | 74* | 2 | 5 | -1
CN(C)c1ccc(/C=C2\N=C(C(C)(C)C)OC2=O)cc1 | -80 | nt | -63 | -30 | -16 | -43*
CC1(C)CC(=O)C2=C(C1)c1c(ccc3ccccc13)NC2c1ccco1 (stereo unspecified) | 0 | 8 | 5 | 8 | 6 | 0
CC(=O)N(C)c1nc(N)n(-c2ccccc2)n1 | 4 | -12 | 11 | 6 | 2 | -1
C#CCNC(=O)C[C@@H]1C[C@@]2(C(=O)OC)CCCCC=C2N(Cc2ccc(Cl)cc2Cl)C1=O | -1 | nt | nt | nt | nt | nt
CC(C)Oc1ccc(-c2nn(-c3ccccc3)cc2/C=c2\sc3ncnn3c2=O)cc1 | nt | 75* | -2 | 1 | 6 | nt
O=C(CC1C(=O)NCCN1Cc1cccc(Oc2ccccc2)c1)NCCCn1cccn1 (stereo unspecified) | 8 | -4 | 5 | 10 | 12 | 0
CC(C)(CCl)C(=O)Nc1ccc(OC(F)(F)F)cc1 | -10 | 61* | 6 | 5 | 2 | 3
CCn1nc(C)c(C2C(C#N)=C(N)OC3=C2C(=O)CCC3)c1C (stereo unspecified) | 0 | -11 | 4 | -1 | 11 | -2
COC(=O)c1ccncc1N | -14 | 0 | 0 | -1 | -2 | 0
COc1ccc(C(=O)Nc2nnc(Cc3cccs3)s2)cc1OC | 9 | -12 | 0 | -9 | 4 | 0
COc1cc(NC(=O)CSc2nc3ncnc(N)c3[nH]2)c(C(=O)O)cc1OC | -4 | nt | 2 | 1 | 1 | -31*
Cc1cc(C)c([C@@H]2C[C@H]3CN(C4CCCC4)C(=O)[C@]34CCCN24)c(-n2cccn2)c1 | 12 | -1 | 25 | 29 | 34* | -21
COc1ccc(CCNC(=O)COc2nsnc2N2CCOCC2)cc1OC | -8 | 82* | 6 | -1 | 5 | -4
COC(=O)c1cc2c(-c3ccccc3)c(C)c3ccccn3c-2c1C(=O)OC | 1 | 65* | 63* | 43* | 47* | -4
CN(Cc1ccccc1)C(=O)[C@@H]1CCCN1C(=O)[C@@H]1CCCN1C(=O)c1cccc2ccccc12 | -6 | nt | nt | nt | nt | nt
C=CCN1C(=O)/C(=C\C=C2\N(C)c3ccccc3C2(C)C)SC1=S | -108 | 90* | -31 | -133 | -29 | -1
